# Bioassay records deposited in PubChem BioAssay by several laboratories.
# HIF-2a block – HIF-2a reporter inhibitors, primary screen, luminescence, 786-0 RCC cells; actives 0.72% (n = 360,000); inhibition, % at 18.8 µM; 786-0 RCC cells HIF-2a reporter, luciferase luminescence, overnight; AID 624352, 2012;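 active means inhibition of the luminescence signal of 40% or more relative to plate controls, in a single-dose primary screen at 18.75 µM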
# TWEAK-Fn14 inh – inhibitors of TWEAK-Fn14 signaling, primary screen, luciferase reporter cells, uHTS | inhibition, % at 10 µM | TWEAK-stimulated Fn14 reporter cells, luciferase luminescence, 8 h | actives 2% (n = 360,000); in the data active means inhibition above about 50%
# TROY signal inh – inhibitors of TROY-driven NF-kB signaling, primary screen, Q293 LMP1-TROYcd cells, NF-kB luciferase, uHTS; Q293 LMP1-TROYcd NF-kB luciferase reporter, 4 h; inhibition, % at 10 µM; actives 0.98% (n = 360,000); AID 1347056, 2019;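 active means compounds whose plate-normalised and pattern-corrected inhibition of the luciferase reporter signal at the single screening dose is 50% or more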
# TRPM1 prom inh – inhibitors of MITF-dependent TRPM1 promoter reporter, primary screen, cell-based, SK-MEL-5, single point, luciferase. SK-MEL-5 TRPM1 promoter luciferase, 24 h. inhibition, % at 12.5 µM. actives 0.83% (n = 330,000). AID 488899, 2010;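 active means mean inhibition across replicates of 60% or more, whatever share of single replicates reaches that level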
# Shn3 3UTR inh – reduction of Shn3 3'UTR firefly luciferase signal, primary screen, Schnurri-3 inhibitor project, cell-based, Clone20 osteoblasts, set 2. actives 0.52% (n = 360,000). inhibition, % at 12.5 µM. Clone20 osteoblast Shn3 3'UTR firefly luciferase, 24 h. AID 588674, 2011;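 active means mean inhibition of at least 75% with every replicate also reaching 75%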;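 further: 0% = median of neutral control wells and 100% = pilot-screen positive control compound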
# EBV LMP1 NFkB – EBV LMP1-driven NF-kappaB luciferase reporter inhibitors, primary screen, cell-based, luminescence, single point | LMP1-induced NF-kappaB luciferase reporter cells | inhibition, % at 12.5 µM | actives 0.69% (n = 350,000); in the data active means inhibition above about 41%;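 further: 0% = neutral control wells and 100% = reference inhibitor control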
# Mdm2 MdmX conf – retested Mdm2-MdmX interaction blockers, confirmation, cell-based, luminescence, single concentration, set 2 | shares compounds with HIF-2a block | SaOS-2 split-luciferase Mdm2/MdmX complementation | inhibition, % at 8 µM | actives 99% (n = 740);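 active means mean inhibition of the luminescence signal across two replicates at or above 26 percent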
# HIF-2a conf – HIF-2a reporter inhibitor retest, confirmation, luminescence, 786-0 RCC cells; inhibition, % at 18.8 µM; shares compounds with HIF-2a block; AID 651580, 2012; actives 56% (n = 1,800); HIF-2a luciferase reporter luminescence, overnight;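 active means mean inhibition across four replicates of at least 40 percent at the single tested concentration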
# HIF-1a counter – HIF-1a luciferase reporter signal reduction – MiaPaCa-2 cells, single concentration, counter-screen for HIF-2a inhibitor project, confirmation; shares compounds with HIF-2a block; MiaPaCa-2 HIF-1a luciferase reporter, desferoxamine, overnight; inhibition, % at 18.8 µM; actives 72% (n = 1,800);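 active means mean inhibition of the reporter signal across four replicates at the single tested dose of 50% or more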
# * marks the source's active call; other numbers are inactive results; / = no result given; ! = not confirmed by another sample. Hits are enriched below; roughly 3.4% of the tested compounds scored in any of these assays.
SMILES,HIF-2a block,TWEAK-Fn14 inh,TROY signal inh,TRPM1 prom inh,Shn3 3UTR inh,EBV LMP1 NFkB,HIF-2a conf,HIF-1a counter,others
CCOC(=O)C1(C)CCCN(C(=O)c2ccc(-c3ccccc3)cc2)C1 (centres undefined),-2,-32,-21,/,0,/,/,/,
CC(C)Oc1ccc(N2CC(C(=O)Nc3ccccc3C(=O)NC3CC3)CC2=O)cc1 (centres undefined),3,3,-13,10,0,2,/,/,
CC(=O)OCCCNc1cc(Sc2nc3ccccc3s2)c2nonc2c1[N+](=O)[O-],32,14,26,22,101*,8,/,/,Mdm2 MdmX conf=103*
COc1ccc(/C=N/NC(=O)c2cccc([N+](=O)[O-])c2)c2ccccc12,57*,-12,1,14,19,7,1,24,
CN(C)CCCNC(=O)C[C@H]1C[C@H](C(=O)N2CCCCC2)[C@@]2(CCc3ccccc3)c3[nH]c4ccc(Cl)cc4c3CCN2C1=O,81*,-81,-6,105*,7,2,17,103*,Mdm2 MdmX conf=103*
O=C(Nc1cccc(S(=O)(=O)N2CCCCC2)c1)c1ccc([N+](=O)[O-])o1,64*,42,20,80*,69,-34,34,104*,
CC1=CC(C)(C)Nc2ccc(OC(=O)C(C)N3C(=O)c4ccccc4C3=O)cc21 (centres undefined),78*,34,35,13,78,9,90*,94*,
CC(=O)C(=Cc1cccc(C#N)c1)C(=O)c1ccccc1,94*,77*,-12,/,22,/,28,87*,
CC(=O)CC1c2cc(F)ccc2C=C(c2ccsc2)N1c1ccc(C#Cc2cncn2C)cc1 (centres undefined),0,14,-3,/,/,/,/,/,
COC(=O)c1ccc2nc(NC(=O)CSCC(=O)OCC(=O)c3ccccc3)sc2c1,-64,42,49,-1,-8,-20,/,/,
Cc1ccc(NC(=O)c2ccc([N+](=O)[O-])o2)cc1S(=O)(=O)N1CCOCC1,55*,10,16,84*,60,-53,39,80*,
COc1cc2nc(N3CCN(c4cc(C)ccc4C)CC3)nc(N)c2cc1OC,39*,-296,42,12,94*,4,-9,102*,Mdm2 MdmX conf=103*
O=C(Nc1cc(C(F)(F)F)cc(C(F)(F)F)c1)Nc1cnn(-c2ccc([N+](=O)[O-])cc2)c1C(F)(F)F,57*,23,11,70*,60,57*,7,106*,Mdm2 MdmX conf=103*
CCN1CCN(Cc2ccc(NC(=O)c3cc(NC(=O)c4cncc(-c5ccc(C#N)cc5)c4)cc(OC)c3)cc2C(F)(F)F)CC1,89*!,-117,4,97*,98*,-25,17,98*,
C=C(C(=O)c1ccccc1)C(NC(C)(C)C)c1ccccc1 (centres undefined),85*,96*,19,99*,37,91*,98*,105*,
CCCCOC(=O)c1ccc(Nc2ncnc3nc[nH]c23)cc1,-180,-6,-67,-81,-36,-35,/,/,
NC(=O)c1ccc(NC(=O)C#Cc2ccccc2)cc1,-10,89*,-5,7,16,27,/,/,Mdm2 MdmX conf=101*
O=c1[nH]cc(C=NNc2ccccc2)c(=O)[nH]1,7,-2,5,/,-3,/,/,/,
COc1cc(C(Nc2ccccn2)c2ccc3ccc(C)nc3c2O)cc(OC)c1O (centres undefined),94*,46,10,28,64,33,/,/,Mdm2 MdmX conf=102*
Cc1ccc(Cl)cc1N1C(=O)CC(Sc2ccccc2N)C1=O (centres undefined),5,-1,-13,/,23,-12,/,/,
O=C(Nc1nc2ccccc2[nH]1)c1cccc(Br)c1,-273,31,-32,-14,-41,-20,/,/,
CCOC(=O)C1=C(CC)Nc2ccccc2N=C1NC(=O)c1cc(C)on1,13,-3,-3,10,-4,4,/,/,
Cc1cc(NC(=O)c2ccc3c(c2)OCCO3)ccc1NC(=O)c1ccco1,-175,-26,-41,-54,-56,0,/,/,
CCCCn1c(N)c(N(Cc2ccccc2OC)C(=O)C(C)Oc2cccc(Cl)c2)c(=O)[nH]c1=O (centres undefined),21,13,-15,/,-9,7,/,/,
c1c2c(cc3sc(N4CCOCC4)nc13)OCCO2,55*,92*,55*,44,43,62*,63*,24,
SMILES,HIF-2a block,TWEAK-Fn14 inh,TROY signal inh,TRPM1 prom inh,Shn3 3UTR inh,EBV LMP1 NFkB,HIF-2a conf,HIF-1a counter,others
O=[N+]([O-])c1c(NCCCO)cc(Sc2ccc(Cl)cc2)c2nonc12,96*,48,79*,92*,94*,48*,52*,106*,
CCn1nc([N+](=O)[O-])c(C(C#N)c2nc3cc(C(F)(F)F)ccc3s2)c(Cl)c1=O (centres undefined),-16,-12,65*,24,9,7,/,/,Mdm2 MdmX conf=97*
O=C1NC[C@H](CCCCN2CCN(CC3CCCCC3)C(=O)C2=O)N(CCC2CCCCC2)C1=O,7,7,3,/,/,/,/,/,
Cc1c(Cl)cccc1NC(=O)CNC(=O)CCCc1nc2ccccc2c(=O)[nH]1,9,0,-14,14,-11,-10,/,/,
CCc1ccc(N2C=C(C(=O)OC)C(c3ccc(OC)cc3)C(C#N)=C2N)cc1 (centres undefined),53*,/,/,/,/,/,74*,99*,
Cc1cccc([C@@H]2[C@@H]3C(=O)N(Cc4ccccc4)C(=O)[C@@H]3[C@]3(Cc4ccccc4)C(=O)N(c4ccc(C(F)(F)F)cc4)C(=O)N23)c1,-2,16,-7,-2,22,18,/,/,Mdm2 MdmX conf=103*
COC(=O)c1cc(-c2cccc(OC)c2)c2c(=O)[nH]c(=O)n(C)c2n1,24,-13,7,-9,6,1,/,/,
CCc1ccc(S(=O)(=O)Nc2cc3c(cc2C)n(C)c(=O)n3C)cc1,-37,46,21,14,74,9,/,/,
COc1ccc(C2NC(=O)NC(C)=C2C(=O)OC2CCCC(C)C2)cc1 (centres undefined),41*,73*,44,4,26,11,10,44,
OCC1OC(c2ccc(O)cc2O)C(O)C1O (centres undefined),7,-14,11,/,/,/,/,/,
COc1ccc(/C=C2\SC(=O)N(CCNC(=O)Cn3[nH]c(=O)c4ccccc4c3=O)C2=O)cc1,45*,51*,35,8,23,4,77*,12,
COc1ccc(NC(=O)c2c([N+](=O)[O-])c(C(C)(C)C)nn2C)cc1,-1,-3,-1,-22,-2,-10,/,/,
